# Experimental data published in PubChem BioAssay (NCI).
# About 83,000 compounds went through this panel and 20% of them were active in at least one assay; those are over-represented in the sample as a whole.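 Negative percent growth values reflect cell death: -40 means 40% of the cells present at the start died, and -100 means all died.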 Unmarked numbers belong to inactive results. Active and inactive are the calls of the source. The calls were made as follows: active = growth percent below 10; inactive = the rest.
# Columns and labels:
# Test in all cases: NCI-60 one-dose screen, 48 h (100 = growth as untreated, 0 = no growth, -100 = all killed)
# Conditions in all cases: 10 µM unless noted
# NCI-H23 lung = system: NCI-H23 lung
# NCI-H226 lung = system: NCI-H226 lung
# NCI-H322M lung = system: NCI-H322M lung
# HOP-62 NSCLC = system: HOP-62 NSCLC
# NCI-H460 lung = system: NCI-H460 lung
# HOP-92 NSCLC = system: HOP-92 NSCLC
# NCI-H522 lung = system: NCI-H522 lung
# A549/ATCC NSCLC = system: A549/ATCC NSCLC
# 786-0 renal = system: 786-0 renal
# COLO 205 colon = system: COLO 205 colon
Compound,growth (NCI-H23 lung),growth (NCI-H226 lung),growth (NCI-H322M lung),growth (HOP-62 NSCLC),growth (NCI-H460 lung),growth (HOP-92 NSCLC),growth (NCI-H522 lung),growth (A549/ATCC NSCLC),growth (786-0 renal),growth (COLO 205 colon)
CCCC/C=C/[C@@H]1C[C@H]1CCO,102%,91.5%,92.1%,90.5%,105%,96.5%,78.3%,96.7%,99.5%,100%
O=S(=O)(Nc1ccc(Cl)c(C(F)(F)F)c1)c1ccc(-c2cnc(C3CC3)o2)cc1,20.4%,46.7%,44.4%,12.2%,7.09% (active),-18.5% (active),-1.8% (active),8.92% (active),25.9%,–
CCCOC(=O)Nc1nc2ccc(SCC(C)C)cc2s1,46.4%,52.4%,44.1%,40.7%,29.1%,48.4%,24.1%,34.3%,40.4%,–
Cc1ccc(C2=Nc3c(N)ncnc3NC(c3cccc(Nc4ccnc5cc(C(F)(F)F)ccc45)c3)C2)cc1 (stereo not drawn),44.3%,59.8%,67.2%,41.1%,21.2%,2.86% (active),30.6%,24.6%,42.6%,9.89% (active)
O=C(/C=C/c1cccs1)Nc1ncc(Cc2ccccc2F)s1,47.5%,57.8%,37.9%,22.4%,12.9%,60%,6.23% (active),29%,30.8%,4.7% (active)
O=C(CSC(=S)n1cnnc1)NC(=O)c1ccccc1,102%,100%,103%,106%,112%,101%,92.4%,114%,104%,–
CC(C)c1ccc(Cc2cnc(NC(=O)c3cc(Br)cs3)s2)cc1,47.6%,24.5%,45.6%,35.8%,13.6%,35.7%,-1.16% (active),31.4%,31.3%,–
Oc1ccc(Cl)cc1/C=N\NC(=S)N/N=C/c1cc(Cl)ccc1O,50%,32.5%,34.4%,51.2%,14.7%,40.1%,-7.22% (active),37.4%,21.4%,–
N#Cc1c(-c2ccccc2)cc(-c2ccc(Nc3nc(Nc4ccc(Cl)cc4)nc(Nc4ccc(Cl)cc4)n3)cc2)nc1N,39.2%,-23.4% (active),87%,99%,48.2%,-72.5% (active),80.7%,28.8%,46.7%,–
CCCCCCCCCc1ccc(OCCOCCOCCOCCOCCOCCOCCOCCOCCO)cc1,7.69% (active),17.3%,57.3%,128%,11.2%,-9.71% (active),-9.88% (active),17.3%,27.4%,–
CCN1C(=S)N(c2ccccc2)C2NC(=S)N(/N=C/C=C/c3ccccc3OC)C21 (stereo not drawn),32.7%,58%,45.6%,36.9%,3.12% (active),53.5%,-15.5% (active),11.4%,29.4%,-2.82% (active)
N#Cc1c(-c2ccccc2)cc(-c2ccccc2)n(CCCC(=O)Nc2ccccc2N)c1=O,73.5%,73.9%,102%,64.7%,33.5%,62.1%,32.4%,57.4%,63.9%,92.3%
CN(C)c1ccc(C(=O)OCCCCCCl)cc1,90.7%,99%,85.4%,91.8%,104%,89.3%,89.2%,100%,95.3%,110%
Cc1csc(Nc2nc(-c3ccccn3)nc(C(Cl)(Cl)Cl)n2)n1,84.9%,101%,80.5%,101%,84%,94.1%,86.7%,79.4%,94.8%,92%
Cn1cc(C(=O)c2nc(-c3c[nH]c4ccccc34)no2)c2cc(F)ccc21,65.1%,75.7%,62.3%,30.5%,14.1%,43.6%,2.36% (active),40.6%,54.6%,34.7%
Nc1n[nH]c2cccc(C#Cc3cccc(NC(=O)c4cc(F)cc(C(F)(F)F)c4)c3)c12,65.8%,46.6%,93.9%,95.2%,77.8%,39.1%,62.6%,84.4%,86.4%,83.7%
COC(=O)c1c(C)c2n(c1C)C(=O)C(c1ccccc1)=C2,68.9%,61.8%,94.5%,72.7%,89.5%,65.8%,61.9%,39.6%,94.3%,79.3%
COC1=CC(c2ccc[nH]2)=N/C1=C\c1[nH]c(C)c(C(=O)OC(C)C)c1C,-43.4% (active),-27.4% (active),-28.2% (active),-21.4% (active),0.0375% (active),-33% (active),-58.2% (active),-21.2% (active),-41.9% (active),-80.5% (active)
COc1ccc2cc1Oc1ccc(cc1)C[C@H]1c3c(cc4c(c3Oc3cc5c(cc3OC)CCN(C)[C@@H]5C2)OCO4)CCN1C,75.9%,87.4%,56%,115%,59.4%,52.6%,-18.8% (active),47.2%,53.5%,109%
COc1ccc(/C=N/C2=C(C#N)C(c3ccccc3)c3ccc4ccccc4c3O2)cc1 (stereo not drawn),29.9%,51.5%,43.7%,22%,8.64% (active),41.4%,-7.09% (active),16.8%,24.4%,-26.3% (active)
COc1ccc(-c2cc(-c3cc(OC)c(OC)c(OC)c3)c(C#N)c(=O)n2CCCCC(=O)NO)cc1,67.4%,82.3%,75.1%,65%,55.3%,51.9%,54.6%,71.9%,83.7%,84.3%
CCOC(=O)NC(C)C,106%,112%,107%,93.4%,115%,79.6%,99.3%,95.7%,95.6%,129%
Cc1[nH]c(=O)[nH]c(=O)c1Br,97.9%,108%,120%,104%,105%,102%,111%,98.2%,107%,112%
COc1ccc(/C=C/C(=O)c2cc3c(N)c(C(=O)Nc4cccc5ccccc45)sc3nc2C)cc1,85.1%,85%,95.8%,74.5%,75.9%,77.1%,26.1%,68.7%,46.4%,103%
O=C(O)c1ccc(-n2cc(/C=N/Nc3ccccc3)c(-c3ccc(F)cc3F)n2)cc1,71.5%,84.2%,62.1%,40.2%,55.3%,83.5%,26.6%,60%,71.5%,108%
Nc1n[nH]c2cccc(C#Cc3cccc(C(=O)Nc4cc(C(F)(F)F)cc(C(F)(F)F)c4)c3)c12,73.8%,42.7%,96.7%,93.8%,76.5%,36.9%,35.1%,80.4%,103%,81%
Cc1cc(C(=O)Nc2ncc(Cc3cccc(C(F)(F)F)c3)s2)c2ccccc2n1,51.6%,54.4%,59.3%,31.8%,11.3%,28%,10.3%,24.7%,38%,19.2%
